# Measurements reported in PubChem BioAssay AID1159580 (chemical genetic matrix, 2015).
# Values joined by “and” are separate entries in the source; they are usually repeats but may differ in a detail not shown here. Equal values may be shown once. The whole screen tested about 5,500 compounds, of which about 2,000 (36%) were called active. About 18% were inconclusive and are not listed. Some of the results follow. Values without a mark were called inactive. Rule as the data show it: active = normalized growth mostly below about 0.91 (no sharp cut-off); inconclusive = no clear call, values can overlap the other calls; inactive = mostly above about 0.92.
# Assay: chemical genetic growth profiling, strain panel (AID 1159580);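 also: tested at 20 µM; growth read once vehicle control cultures reached saturation at 30 °C; 1 = growth at the plate median or of vehicle wells; lower values mean less growth of the strain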
# Details: S. cerevisiae deletion strains, growth OD
compound,measurement,setting,value
O=C1C(Cl)=C(Cl)C(=O)C(Cl)=C1Cl,normalized growth,"locus YAL013W, strain DEP1, active compounds read low",0.483 (active)
same,normalized growth,"locus YAL021C, strain ccr4, active compounds read low",0.883 (active)
same,normalized growth,"locus YAL026C, strain drs2, active compounds read low",0.831 (active)
same,normalized growth,"locus YAL030W, strain snc1, active compounds read low",0.986
same,normalized growth,"locus YBL061C, strain skt5, active compounds read low",0.994
same,normalized growth,"locus YBR009C, strain hhf1, active compounds read low",0.843 (active)
same,normalized growth,"locus YBR021W, strain FUR4, active compounds read low",0.293 (active)
same,normalized growth,"locus YBR023C, strain chs3, active compounds read low",0.927
same,normalized growth,"locus YBR171W, strain sec66, active compounds read low",0.967
same,normalized growth,"locus YBR229C, strain ROT2, active compounds read low",0.979
same,normalized growth,"locus YBR231C, strain swc5, active compounds read low",0.96
same,normalized growth,"locus YBR279W, strain paf1, active compounds read low",0.929 (active)
same,normalized growth,"locus YCL011C, strain gbp2, active compounds read low",0.865 (active)
same,normalized growth,"locus YCL016C, strain dcc1, active compounds read low",0.919
same,normalized growth,"locus YCL029C, strain bik1, active compounds read low",0.929
same,normalized growth,"locus YCL069W, strain vba3, active compounds read low",0.985
same,normalized growth,"locus YCR088W, strain abp1, active compounds read low",0.949
same,normalized growth,"locus YDL005C, strain med2, active compounds read low",1
same,normalized growth,"locus YDL035C, strain GPR1, active compounds read low",0.525 (active)
same,normalized growth,"locus YDL040C, strain nat1, active compounds read low",0.976
same,normalized growth,"locus YDL074C, strain BRE1, active compounds read low",0.531 (active)
same,normalized growth,"locus YDL101C, strain DUN1, active compounds read low",0.941
same,normalized growth,"locus YDL134C, strain PPH21, active compounds read low",0.499 (active)
same,normalized growth,"locus YDL185W, strain tfp1, active compounds read low",0.118 (active)
same,normalized growth,"locus YDL192W, strain arf1, active compounds read low",0.239 (active)
same,normalized growth,"locus YDR001C, strain nth1, active compounds read low",0.991
same,normalized growth,"locus YDR069C, strain doa4, active compounds read low",0.92
same,normalized growth,"locus YDR101C, strain arx1, active compounds read low",0.881 (active)
same,normalized growth,"locus YDR137W, strain rgp1, active compounds read low",0.978
same,normalized growth,"locus YDR150W, strain NUM1, active compounds read low",0.79 (active)
same,normalized growth,"locus YDR159W, strain sac3, active compounds read low",1.03
same,normalized growth,"locus YDR162C, strain NBP2, active compounds read low",0.384 (active)
same,normalized growth,"locus YDR195W, strain ref2",0.894
same,normalized growth,"locus YDR297W, strain sur2, active compounds read low",0.997
same,normalized growth,"locus YDR318W, strain mcm21, active compounds read low",0.181 (active)
same,normalized growth,"locus YDR334W, strain swr1, active compounds read low",0.98
same,normalized growth,"locus YDR335W, strain msn5, active compounds read low",0.963
same,normalized growth,"locus YDR388W, active compounds read low",0.164 (active)
same,normalized growth,"locus YDR392W, strain spt3, active compounds read low",0.686 (active)
same,normalized growth,"locus YDR502C, strain sam2, active compounds read low",0.61 (active)
same,normalized growth,"locus YEL003W, strain gim4, active compounds read low",0.881 (active)
same,normalized growth,"locus YEL037C, strain rad23, active compounds read low",0.99
same,normalized growth,"locus YEL061C, strain CIN8 (second series), active compounds read low",0.954
same,normalized growth,"locus YEL061C, strain CIN8, active compounds read low",0.711 (active)
same,normalized growth,"locus YER015W, strain faa2, active compounds read low",0.878 (active)
same,normalized growth,"locus YER016W, strain bim1, active compounds read low",0.979
same,normalized growth,"locus YER110C, active compounds read low",0.704 (active)
same,normalized growth,"locus YER111C, strain swi4, active compounds read low",0.993
same,normalized growth,"locus YER155C, strain BEM2 (second series), active compounds read low",0.763 (active)
same,normalized growth,"locus YER155C, strain BEM2, active compounds read low",0.509 (active)
same,normalized growth,"locus YER167W, strain BCK2, active compounds read low",0.198 (active)
same,normalized growth,"locus YFR010W, strain ubp6, active compounds read low",0.891 (active)
same,normalized growth,"locus YGL078C, strain dbp3, active compounds read low",0.077 (active)
same,normalized growth,"locus YGL086W, strain mad1, active compounds read low",0.252 (active)
same,normalized growth,"locus YGL167C, strain pmr1, active compounds read low",0.982
same,normalized growth,"locus YGL173C, strain kem1, active compounds read low",0.958
same,normalized growth,"locus YGL227W, strain vid30, active compounds read low",0.997
same,normalized growth,"locus YGL240W, strain doc1, active compounds read low",0.99
same,normalized growth,"locus YGL248W, strain PDE1, active compounds read low",0.502 (active)
same,normalized growth,"locus YGL253W, strain hxk2, active compounds read low",0.993
same,normalized growth,"locus YGR078C, strain PAC10, active compounds read low",0.226 (active)
same,normalized growth,"locus YGR135W, strain pre9, active compounds read low",0.335 (active)
same,normalized growth,"locus YGR229C, strain SMI1, active compounds read low",0.0849 (active)
same,normalized growth,"locus YGR252W, strain gcn5, active compounds read low",0.195 (active)
same,normalized growth,"locus YHR013C, strain ard1, active compounds read low",0.829 (active)
same,normalized growth,"locus YHR027C, strain rpn1, active compounds read low",0.904 (active)
same,normalized growth,"locus YHR030C, strain SLT2, active compounds read low",0.281 (active) and 0.105 (active)
same,normalized growth,"locus YHR079C, strain IRE1 (second series), active compounds read low",0.91 (active)
same,normalized growth,"locus YHR079C, strain IRE1, active compounds read low",0.129 (active)
same,normalized growth,"locus YHR094C, strain hxt1, active compounds read low",0.614 (active)
same,normalized growth,"locus YHR129C, strain ARP1, active compounds read low",0.655 (active)
same,normalized growth,"locus YHR142W, strain chs7, active compounds read low",0.928
same,normalized growth,"locus YHR200W, strain rpn10, active compounds read low",0.27 (active)
same,normalized growth,"locus YIL066C, strain RNR3, active compounds read low",0.634 (active)
same,normalized growth,"locus YIL073C, strain SPO22, active compounds read low",0.5 (active)
same,normalized growth,"locus YIL125W, strain kgd1, active compounds read low",0.0634 (active)
same,normalized growth,"locus YIR030C, strain dcg1, active compounds read low",0.85 (active)
same,normalized growth,"locus YJL092W, strain hpr5, active compounds read low",0.94
same,normalized growth,"locus YJL095W, strain BCK1 (second series), active compounds read low",0.978
same,normalized growth,"locus YJL095W, strain BCK1, active compounds read low",0.724 (active) and 0.122 (active)
same,normalized growth,"locus YJL115W, strain asf1, active compounds read low",0.979
same,normalized growth,"locus YJL129C, strain trk1, active compounds read low",1
same,normalized growth,"locus YJL134W, strain LCB3, active compounds read low",0.937
same,normalized growth,"locus YJL154C, strain vps35, active compounds read low",0.984
same,normalized growth,"locus YJL164C, strain tpk1, active compounds read low",0.892 (active)
same,normalized growth,"locus YJL166W, strain qcr8, active compounds read low",0.871 (active)
same,normalized growth,"locus YJL168C, strain set2, active compounds read low",0.8 (active)
same,normalized growth,"locus YJL187C, strain SWE1 (second series), active compounds read low",0.982
same,normalized growth,"locus YJR043C, strain POL32, active compounds read low",0.671 (active)
same,normalized growth,"locus YJR066W, strain TOR1, active compounds read low",0.0486 (active)
same,normalized growth,"locus YJR075W, strain HOC1, active compounds read low",0.566 (active)
